Assay [1] is described as follows: optical density shifts of acrAB sulA E. coli – strain DRC41, OD650, 48 h, E. coli filamentation inducer project, primary screen (AID 1152).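 Also: E. coli MC1000 strain DRC41 lacking acrAB efflux pump and sulA.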 Conditions: higher = more signal, called active from +8 up or from −8 down.
Assay [2] in a line: probe aLefty1 binding on compound microarray – biochemical, small-molecule microarray, 635/667 nm fluorescence, primary screen (AID 1153).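 Also: score merges spot fluorescence with signal-to-noise ratio from the scanned slide images.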 The conditions noted are these: higher = more signal.
A short description of assay [3]: plasmodial surface anion channel blockers, osmotic lysis – cell-based, P. falciparum Indochina, OD700, 1 h, primary screen (AID 1154). Conditions: P. falciparum Indochina infected RBC osmotic lysis, higher = more signal, called active from +8 up or from −8 down.
Assay [4] can be described thus: plasmodial surface anion channel blockers, osmotic lysis – cell-based, P. falciparum Indochina, OD700, 2 h, primary screen (AID 1155).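 Also: lysis reports solute entry through the parasite surface anion channel PSAC.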 Conditions: P. falciparum Indochina infected erythrocytes, higher = more signal, called active from +8 up or from −8 down.
The nature of assay [5]: changes in parasitized red cell lysis, either direction – P. falciparum Indochina, OD700, 3 h, PSAC antagonist project, primary screen (AID 1156). The conditions noted are these: P. falciparum-infected erythrocytes, osmotic lysis, higher = more signal, called active from +8 up or from −8 down.
A short description of assay [6]: plasmodial surface anion channel blockers, osmotic lysis – cell-based, P. falciparum Indochina, OD700, 18 h, primary screen (AID 1157). The conditions noted are these: P. falciparum Indochina infected erythrocytes, osmotic lysis OD700, 18 h; higher = more signal, called active from +8 up or from −8 down.
Assay [7] in a line: S6 kinase pathway phospho-S6 level changes – cell-based, A549, cytoblot, luminescence, serum-stimulated, primary screen (AID 1158).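 Also: serum-stimulated A549 lung adenocarcinoma cells; signal is phosphorylated S6 detected by cytoblot immunostaining with HRP secondary.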 Conditions: 5 h, higher = more signal.
Assay [8] concerns the target NADPH oxidase 2 (Homo sapiens) (UniProt P04839). The experiment in a line: compounds shifting NOX2 Amplex Red fluorescence – cell-based, HEK293-NOX2, PMA-stimulated, NOX inhibitor project, primary screen (AID 1159). Also: test concentration not given here. The conditions noted are these: 45 min, higher = more signal, called active from +8 up or from −8 down.
For assay [9], the target named is NADPH oxidase 4 (Homo sapiens) (UniProt Q9NPH5). Kind of assay: compounds shifting NOX4 Amplex Red fluorescence – cell-based, HEK293-NOX4, tetracycline-induced, NOX inhibitor project, primary screen (AID 1160). The conditions noted are these: HEK293-NOX4, Amplex Red H2O2 fluorescence, 45 min; higher = more signal, called active from +8 up or from −8 down.
In assay [10] the target is NADPH oxidase 5 (Homo sapiens) (UniProt Q96PH1). The experiment in a line: compounds shifting NOX5 Amplex Red fluorescence – cell-based, HEK293-NOX5, NOX inhibitor project, primary screen (AID 1161). Conditions: HEK293-NOX5, ionomycin, 45 min, higher = more signal.
Assay [11] is described as follows: compound effects on lung adenocarcinoma cell viability – A549, calcein-AM fluorescence, 48 h, basal, profiling panel (AID 1162). Also: test concentration not given here. Conditions: higher = more signal.
Assay [12] is described as follows: compound effects on differentiated 3T3-L1 adipocyte viability – cell-based, 3T3-L1 adipocytes, calcein-AM fluorescence, 48 h, basal, profiling panel (AID 1163). Also: test concentration not given here. The conditions noted are these: 3T3-L1 adipocytes viability, higher = more signal.
Assay [13] is described as follows: compound effects on hepatocellular carcinoma cell viability – HepG2, calcein-AM fluorescence, 48 h, basal, profiling panel (AID 1164). Also: test concentration not given here. The conditions noted are these: higher = more signal.
Assay [14] is described as follows: compound effects on multiple myeloma cell viability – MM1S, calcein-AM fluorescence, 48 h, basal, profiling panel (AID 1165). Also: test concentration not given here. The conditions noted are these: higher = more signal.
A short description of assay [15]: calcein-AM signal in unstimulated myeloma cells – cell-based, calcein-AM fluorescence, 48 h, PK04 Diversity Set, profiling panel (AID 1166).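 Also: cells grown under basal conditions without added stimulus; test concentration not given here.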 The conditions noted are these: RPMI8226 myeloma viability, higher = more signal.
Assay [16] can be described thus: JC-1 mitochondrial signal, unstimulated HepG2 cells – cell-based, JC-1 fluorescence, 24 h, 100 nL compound, profiling panel (AID 1167). Also: test concentration not given here. The conditions noted are these: HepG2 mitochondrial potential, higher = more signal.
Assay [17] can be described thus: JC-1 mitochondrial signal, unstimulated adipocytes – cell-based, JC-1 fluorescence, 3T3-L1 adipocytes, 24 h, 100 nL compound, profiling panel (AID 1168). Also: test concentration not given here. Conditions: JC-1 mitochondrial fluorescence, higher = more signal, called active from +8 up or from −8 down.
The nature of assay [18]: JC-1 mitochondrial signal, unstimulated myeloma cells – cell-based, JC-1 fluorescence, RPMI8226, 24 h, 100 nL compound, profiling panel (AID 1169). Also: test concentration not given here. Conditions: JC-1 mitochondrial potential fluorescence, higher = more signal.
A short description of assay [19]: JC-1 mitochondrial signal, unstimulated MM1S myeloma – cell-based, JC-1 fluorescence, 24 h, 100 nL compound, profiling panel (AID 1170). Also: test concentration not given here. Conditions: MM1S mitochondrial potential, higher = more signal.
The nature of assay [20]: resazurin metabolic signal in A549 cells – cell-based, resazurin fluorescence, 24 h, PK04 Diversity Set, profiling panel (AID 1171). Also: test concentration not given here. The conditions noted are these: A549 viability, higher = more signal, called active from +8 up or from −8 down. In general terms: Resazurin is reduced to fluorescent resorufin, in cell work by metabolically active cells.

Where “and” joins values, the source holds several entries; their conditions need not be identical. Equal values may be shown once. Calls of active or inactive are those of the source.

Sequence of NADPH oxidase 5 (Homo sapiens) (Q96PH1 whole entry, looked up): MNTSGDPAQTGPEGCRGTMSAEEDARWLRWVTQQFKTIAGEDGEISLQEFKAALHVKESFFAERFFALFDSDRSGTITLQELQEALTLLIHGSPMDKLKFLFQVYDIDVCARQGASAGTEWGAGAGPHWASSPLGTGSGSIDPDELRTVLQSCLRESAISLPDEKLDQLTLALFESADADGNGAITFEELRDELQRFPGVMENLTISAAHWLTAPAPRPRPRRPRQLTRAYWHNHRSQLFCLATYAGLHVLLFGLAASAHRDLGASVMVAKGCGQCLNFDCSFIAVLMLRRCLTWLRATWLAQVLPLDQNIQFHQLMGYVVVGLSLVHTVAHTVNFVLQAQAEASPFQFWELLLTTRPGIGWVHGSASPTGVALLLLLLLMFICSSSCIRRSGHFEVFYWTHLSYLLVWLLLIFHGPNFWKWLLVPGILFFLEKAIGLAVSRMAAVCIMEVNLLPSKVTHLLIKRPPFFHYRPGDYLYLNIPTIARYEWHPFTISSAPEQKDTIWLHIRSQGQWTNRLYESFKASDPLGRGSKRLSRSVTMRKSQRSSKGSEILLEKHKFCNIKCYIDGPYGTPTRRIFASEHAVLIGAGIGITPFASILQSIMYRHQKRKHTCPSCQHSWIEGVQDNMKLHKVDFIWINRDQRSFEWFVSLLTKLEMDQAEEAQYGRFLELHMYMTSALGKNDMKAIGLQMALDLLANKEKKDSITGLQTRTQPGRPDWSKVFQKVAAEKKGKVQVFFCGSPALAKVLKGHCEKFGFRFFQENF
Sequence of NADPH oxidase 2 (Homo sapiens) (P04839 whole entry, looked up): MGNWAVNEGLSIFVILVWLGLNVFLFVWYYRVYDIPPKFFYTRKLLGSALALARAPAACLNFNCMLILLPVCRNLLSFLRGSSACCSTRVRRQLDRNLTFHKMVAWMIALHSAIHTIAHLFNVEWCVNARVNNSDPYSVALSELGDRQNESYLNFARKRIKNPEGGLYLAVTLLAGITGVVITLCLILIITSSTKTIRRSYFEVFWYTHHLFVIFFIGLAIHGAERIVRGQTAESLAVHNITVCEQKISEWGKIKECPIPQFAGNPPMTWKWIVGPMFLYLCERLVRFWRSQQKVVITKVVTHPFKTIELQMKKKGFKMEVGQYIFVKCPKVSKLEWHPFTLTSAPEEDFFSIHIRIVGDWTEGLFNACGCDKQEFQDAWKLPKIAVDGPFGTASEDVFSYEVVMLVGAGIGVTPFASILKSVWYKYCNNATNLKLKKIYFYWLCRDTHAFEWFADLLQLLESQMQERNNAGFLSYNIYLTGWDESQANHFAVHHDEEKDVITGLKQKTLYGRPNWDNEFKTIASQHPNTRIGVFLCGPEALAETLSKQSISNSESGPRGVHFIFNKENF
Sequence of NADPH oxidase 4 (Homo sapiens) (Q9NPH5 whole entry, looked up): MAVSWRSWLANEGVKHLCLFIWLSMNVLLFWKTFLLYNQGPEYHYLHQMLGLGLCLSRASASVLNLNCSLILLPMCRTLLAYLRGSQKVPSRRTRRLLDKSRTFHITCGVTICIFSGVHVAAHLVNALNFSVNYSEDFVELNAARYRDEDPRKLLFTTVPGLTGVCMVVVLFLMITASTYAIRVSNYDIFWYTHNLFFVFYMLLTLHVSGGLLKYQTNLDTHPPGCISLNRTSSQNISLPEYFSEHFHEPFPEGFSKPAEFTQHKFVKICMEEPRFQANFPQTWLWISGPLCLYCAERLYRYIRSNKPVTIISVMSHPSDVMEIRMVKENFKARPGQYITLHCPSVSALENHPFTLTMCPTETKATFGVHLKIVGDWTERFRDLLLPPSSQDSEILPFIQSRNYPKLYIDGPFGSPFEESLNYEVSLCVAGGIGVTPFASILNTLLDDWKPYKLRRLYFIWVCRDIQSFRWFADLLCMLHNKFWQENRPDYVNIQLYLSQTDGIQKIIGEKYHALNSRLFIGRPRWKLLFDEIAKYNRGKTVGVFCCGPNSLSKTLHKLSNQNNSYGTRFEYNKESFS

`CC(CO)N1C(=O)[C@@H]2C3C(=O)OCCC=C[C@H]3OC23C=CCN(c2ccc(Cl)cc2)C(=O)[C@@H]13` (stereo not given in full): the z-score is -0.0529 (inactive) and -0.655 (inactive) in assay [1]; 0.725 (inactive) and 3.92 (inactive) in [3]; 1.02 (inactive) and 0.352 (inactive) in assay [4]; 0.741 (inactive) and 0.968 (inactive) in assay [5]; 0.817 (inactive) and 0.0372 (inactive) in assay [6]; -0.7 and -0.574 in [7]. The z-score was 1.59 (inactive) and 1.47 (inactive) in assay [8]; 1.03 (inactive) and 1.11 (inactive) in assay [9]; 2.46 and 2.5 in assay [10]; 0.112 and -0.123 in assay [11]; 0.194 and 0.458 in [12]; 0.47 and 1.07 in assay [13]. Besides, the z-score is -0.725 and -0.182 in [14]; 0.622 and -0.222 in assay [15]; 0.242 and 0.0111 in assay [16]; 0.518 (inactive) and -0.689 (inactive) in [17]; 0.0601 and -0.811 in assay [18]; 0.936 and -0.274 in assay [19]. In addition, the z-score in [20] was 0.189 (inactive) and 0.557 (inactive). The composite z-score in [2] is -0.142 and 0.422.

As to `CCOC(=O)NN=C1C[C@@H](O)[C@@H](O)[C@@H]2[C@@H]3C(=O)N(Cc4ccccc4)C(=O)[C@@H]3CC[C@@H]12`, the z-score in [1] was -2.78 (inactive); in assay [3] it was 1.04 (inactive); in assay [4], 0.628 (inactive); in assay [5] it was 0.979 (inactive); in [6], 0.403 (inactive); in [7] it was -0.154. In addition, the z-score is -0.6 (inactive) in [8]; -0.393 (inactive) in assay [9]; -0.365 in [10]; -0.226 in assay [11]; -0.0135 in [12]; -1.29 in [13]. Also, the z-score is 0.599 in assay [14]; -0.461 in assay [15]; 0.548 in [16]; 0.152 (inactive) in assay [17]; 0.387 in [18]; -0.979 in [19]. In assay [20], the z-score is 0.0002 (inactive). The molecule further returned a composite z-score in assay [2] of -0.641.

In the case of `C=CCN(C(=O)C(c1cccs1)N(C(=O)/C=C\C(=O)O)c1c(Cl)cccc1CO)c1ccc(OC)cc1` (stereo not given), the z-score in assay [1] is 1.42 (inactive) and -0.536 (inactive); in assay [3], -0.363 (inactive) and 2.52 (inactive); in [4], -1.53 (inactive) and 0.102 (inactive); in assay [5], -0.806 (inactive) and -0.455 (inactive); in assay [6], -1.39 (inactive) and 0.0841 (inactive); in assay [7], 0.312 and 0.429. The z-score in [8] was -0.102 (inactive) and -0.012 (inactive); in assay [9], -1.08 (inactive) and -1.05 (inactive); in [10], 0.145 and 0.141; in assay [11], 1.15 and 1.21; in assay [12] it was 0.111 and 0.112; in [13], 0.24 and 0.365. Moreover, the z-score in assay [14] was 1.51 and -0.996; in assay [15], 0.844 and 0.57; in assay [16] it was 0.601 and -1.19; in assay [17] it was 0.418 (inactive) and 0.623 (inactive); in assay [18], -0.74 and -0.0886; in assay [19], 1.4 and -0.173. The z-score in assay [20] was 0.747 (inactive) and -0.246 (inactive). Moreover, the composite z-score in assay [2] was 0.188 and 0.207.

For `CCOC(=O)C[C@H]1[C@H](OC(=O)c2ccccc2-c2ccccc2)[C@@H](NC(=O)Cc2ccc(OC)cc2)c2cc(OCCCO)ccc2N1C(=O)Cc1ccc(OC)cc1`, the z-score in [1] is 2.52 (inactive) and -0.448 (inactive); in [3], 2.32 (inactive) and 2.14 (inactive); in [4], -0.672 (inactive) and 0.269 (inactive); in assay [5], 0.308 (inactive) and -0.142 (inactive); in [6], -1.18 (inactive) and 0.255 (inactive); in assay [7], 0.551 and -0.0127. In addition, the z-score in assay [8] is 1.61 (inactive) and 0.265 (inactive); in assay [9] it was -0.904 (inactive) and 0.828 (inactive); in assay [10], 1.79 and 0.274; in assay [11], 0.615 and 0.158; in assay [12] it was 1.92 and 0.0868; in [13], -0.0677 and -0.11. For the same molecule, the z-score is 0.902 and -0.0317 in [14]; 0.869 and -0.427 in [15]; 3.07 and 0.376 in assay [16]; 0.491 (inactive) and 0.191 (inactive) in assay [17]; 0.846 and -0.309 in [18]; 1.46 and 0.00765 in assay [19]. Further, the z-score in assay [20] was 0.615 (inactive) and 0.786 (inactive). Also, the composite z-score in assay [2] was 0.349 and -0.0601.

For `CCCCN1CC=CC23O[C@@H]4C=CCCOC(=O)C4[C@H]2C(=O)N(C(C)CO)[C@@H]3C1=O` (stereo not given in full), the z-score in assay [1] was -0.462 (inactive) and -0.0672 (inactive); in [3], 1.77 (inactive) and 0.636 (inactive); in [4], 0.446 (inactive) and 1.06 (inactive); in assay [5] it was 0.874 (inactive) and 1.09 (inactive); in assay [6], 0.234 (inactive) and 0.601 (inactive); in assay [7], 1.48 and 1.2. In addition, the z-score in assay [8] is 1.49 (inactive) and 1.3 (inactive); in [9], 0.784 (inactive) and 0.359 (inactive); in assay [10], 2.31 and 2; in assay [11], -0.301 and -0.336; in assay [12], -0.457 and -0.57; in assay [13], -0.469 and -0.612. For the same molecule, the z-score in [14] was 1.07 and 0.893; in assay [15], -0.736 and -0.717; in assay [16], -0.494 and -0.753; in assay [17], -0.433 (inactive) and -0.828 (inactive); in assay [18] it was -0.129 and 0.0982; in assay [19], -0.686 and -0.347. The z-score in assay [20] is 0.237 (inactive) and -0.595 (inactive). Further, in assay [2], the composite z-score was -0.007 and 0.0181.

(Values after PubChem BioAssay.)
